A word on the inhibition: it is the drop in the measured response relative to a control, in per cent.

Hit rate of the full screen: of about 1,900 compounds, about 15 (0.8%) were called active. The sample holds actives, similar compounds and a random draw of the others, so the mix is not that of the screen.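 How the source made its calls: active means every replicate shows at least 50% inhibition; inconclusive means mean inhibition at least 50% but some replicate below; inactive means the rest.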

The target of the assay is DNA repair protein RAD52 homolog (Homo sapiens) (UniProt P43351). As to the kind of experiment: RAD52 ssDNA annealing inhibitors, primary screen, biochemical, FRET, single point (AID 651660).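 Further: 0% = median of neutral control wells and 100% = median of positive control wells.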 Conditions: Recombinant RAD52 ssDNA annealing, FRET fluorescence, 30 min; at 18.7 µM; hits give high values.
Chain of DNA repair protein RAD52 homolog (Homo sapiens) (P43351 whole entry, looked up): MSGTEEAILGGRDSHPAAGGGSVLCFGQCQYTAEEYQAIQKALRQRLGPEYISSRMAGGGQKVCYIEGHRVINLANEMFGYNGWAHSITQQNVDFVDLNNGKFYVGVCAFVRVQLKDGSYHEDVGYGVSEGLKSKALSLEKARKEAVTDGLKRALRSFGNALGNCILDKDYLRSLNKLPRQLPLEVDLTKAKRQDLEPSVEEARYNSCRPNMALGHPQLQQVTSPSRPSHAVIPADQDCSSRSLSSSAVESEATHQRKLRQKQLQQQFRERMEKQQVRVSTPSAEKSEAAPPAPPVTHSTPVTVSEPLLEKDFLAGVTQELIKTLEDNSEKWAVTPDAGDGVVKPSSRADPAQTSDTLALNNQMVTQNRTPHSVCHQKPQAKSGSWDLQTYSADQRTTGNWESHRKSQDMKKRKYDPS
For `O=C(O)CCCNc1ccc(S(=O)(=O)Nc2ccccc2C(=O)O)cc1C(=O)O`, the inhibition is -12.9% (inactive). For the compound `COc1ccc2c(C=O)cn(C)c2c1`, the inhibition was -1.85% (inactive). The value for `C(=C\c1ccc2ccccc2n1)/c1ccccc1` was 3.46% (inactive); that for `O=[N+]([O-])c1ccc2cn[nH]c2c1` was -3.19% (inactive). With `Cc1ccc2c(ccc(=S)n2C)c1`, the inhibition was -5.88% (inactive).

Turning to `CC(=O)NCCCC(=O)NC(CCC(=O)OCc1ccccc1)C(=O)OCc1ccccc1` (configuration not stated), the inhibition was -10.8% (inactive).

As for `CCOC(=O)c1cnc2ccccc2c1NCCO`, the inhibition was 10.9% (inactive). Consider `COc1cc(C2NCCc3c2[nH]c2ccccc32)ccc1OC(C)C` (configuration not stated), for which the inhibition is 1.55% (inactive). In the case of `CC(NC(=O)OCc1ccccc1)C(=O)N1CC(O)CC1C(=O)O` (configuration not stated), the inhibition was -5.77% (inactive).

As for `Cc1ccc2nc(C)c3c(c2c1)OC(C(C)(Cl)Br)C3` (configuration not stated), the inhibition was 3.5% (inactive). The result for `Nc1ccc2nc(Cc3ccccc3)[nH]c2c1` reads 33.4% (inactive). The result for `COC(=O)C1=CN(Cc2cccs2)C=C(C(=O)OC)C1c1cccc(Cl)c1` reads 11.7% (inactive); that for `N/C(=N\OC(=O)c1ccc(Br)o1)c1ccccn1`, -4.88% (inactive). The result for `CC(=O)N(CCC1(C(C)C)CCOC(C)(C)C1)Cc1ccco1` (configuration not stated) reads -19% (inactive); that for `Nc1cccc2nc3ccccc3cc12`, 99.5% (active). Regarding `COc1ccc(NC(=O)CC(c2ccccc2)c2ccco2)cc1` (configuration not stated), the inhibition is -8.33% (inactive). For `N=C1C(c2ccccc2)=C(O)CN1CCCO`, the inhibition was -1.52% (inactive). The value for `COc1ccc(-c2coc3c(CN4CCOCC4)c(O)ccc3c2=O)cc1` was 7.99% (inactive); that for `CC[C@H](CO)NCCN[C@H](CC)CO` was -5.2% (inactive); that for `C/C(=N\N=C1\NC(=O)C(CC(=O)Nc2ccc(Cl)cc2)S1)c1ccco1` (configuration not stated) was -15.6% (inactive). In the case of `O=C(CCC(=O)NCCO)NCCO`, the inhibition is 4.45% (inactive). The result for `Cc1ncc(C(=O)O)c(C(=O)O)c1N` reads -18.8% (inactive); that for `Cc1nc2cc3ccccc3cc2c(=O)[nH]1`, -5.13% (inactive). The result for `CCCCc1oc2ccccc2c1C(=O)c1cc(I)c(OCCN(CC)CC)c(I)c1` reads 72.2% (active). Take `CC/C(=C(\c1ccc(O)cc1)c1ccc(OCCN(C)C)cc1)c1ccccc1`: the inhibition is 76% (active). The result for `Cc1ccc2c(c1)C1(C(=O)N2)N2CCCC2C(C(=O)c2ccc3ccccc3c2)C12C(=O)Nc1ccccc12` (configuration not stated) reads 8.82% (inactive); that for `CCc1cc(/C(Cc2ccccn2)=N\O)c(O)cc1O`, -33.7% (inactive). The value for `CC(C)c1ccccc1OCCNC(=S)NC(=O)c1cccnc1` was -11.8% (inactive). The value for `CCc1cccc(OC2OC(CO)C(O)C(O)C2NC(C)=O)c1` (configuration not stated) was -3.23% (inactive).

Turning to `COc1cccc(/C=C/C(=O)c2c(O)cc(C)oc2=O)c1O`, the inhibition is -38.5% (inactive). As to `CN(C)CCOc1ccccc1Cc1ccccc1`, the inhibition was 1.84% (inactive). For `Cc1ccc2nc(N=C(N)N)nc(C)c2c1`, the inhibition was 66.7% (active).

Regarding `COc1ccc(CNCCC(c2ccc(F)cc2)c2ccc(OC(C)C)cc2)cc1OC` (configuration not stated), the inhibition is 57.6% (active). The result for `Nc1ccc2[nH]ncc2c1` reads 59.5% (active). The value for `COc1cccc(-n2cc(CNCc3c(C(=O)N(C)C)nc4ccc(Cl)cn34)cn2)c1` was -5.77% (inactive). As for `CCOC(=O)c1oc2cc(O)cc(C)c2c(=O)c1-c1cscn1`, the inhibition is 5.2% (inactive). On to `COc1ccc2[nH]c(CN3CCN(CC(C)C)C(CCO)C3)c(C)c2c1` (configuration not stated), for which the inhibition is -14.8% (inactive).

Take `COc1ccc(CN(CCC(c2ccccc2)c2ccc(OC(C)C)cc2)C(=O)CCl)cc1OC` (configuration not stated): the inhibition is 28.8% (inactive). For the compound `OCCN(CCO)c1ccc2ccccc2c1`, the inhibition is -0.71% (inactive). Turning to `COc1ccc(-c2[nH]ncc2CN(CCO)Cc2cccs2)c(F)c1`, the inhibition was -3.67% (inactive). In the case of `CCOc1ccc(C(=O)NCC2(c3ccccc3)CCOCC2)cc1`, the inhibition was -5.73% (inactive). The result for `O=C(c1ccc(-c2ccccc2)c(F)c1)C1CCCN(C(=O)c2cncs2)C1` (configuration not stated) reads -5.72% (inactive); that for `CCC(=O)Oc1ccc(/C(CC)=C(\CC)c2ccc(OC(=O)CC)cc2)cc1`, -4.46% (inactive); that for `CC(=O)c1cn(C)c(=O)[nH]c1=O`, -3.65% (inactive). For the compound `CC(=O)N(CCC(Cc1ccccc1)c1ccc2c(c1)OCO2)Cc1ccc(Cl)cc1` (configuration not stated), the inhibition is 16.3% (inactive). The value for `CCN(CC)CCNc1ccc(CO)c2sc3ccccc3c(=O)c12` was 61.5% (active). The result for `Cc1cccc(-n2c(Cc3ccccc3)n[nH]c2=S)c1` reads -6.53% (inactive); that for `CCOC(=O)c1ccc2[nH]c(C)c(CCC(C)=O)c(=O)c2c1`, 0.469% (inactive). Regarding `COc1ccc(C(CC(=O)N2CCOCC2)C(C)C)cc1` (configuration not stated), the inhibition is 4.92% (inactive).

As for `COC(=O)c1ccc(=O)n(Cc2ccco2)c1`, the inhibition was -5.57% (inactive). Regarding `CCn1c(N2CCN(CC(=O)c3c(C)n(C)c4ccc(OC)cc34)CC2)nc2c1c(=O)[nH]c(=O)n2C`, the inhibition is -1.17% (inactive). The result for `COC(=O)c1sccc1NC(=O)Nc1ccccc1F` reads -4.3% (inactive).

(Values after PubChem BioAssay AID651660 (Broad Institute, 2012).)
